# Screen size: about 2,300 compounds; about 20 (0.9%) were called active.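 How the source made its calls: active means mean percent activation across replicates above the counterscreen hit cutoff of 9.17%; inactive means the rest.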 For the sample, actives were picked, then their nearest neighbours and some compounds at random.
# Biological target: Glucose-dependent insulinotropic receptor (Homo sapiens) (UniProt Q8TDV5)
# Test: off-target GPR119 activation – cell-based, PathHunter beta-arrestin, luminescence, set 2, counter-screen for GPR151 activator project, confirmation (AID 1508607);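 further: 0% = median of sample wells and 100% = wells given EA reagent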
# Details: GPR119 PathHunter beta-arrestin cells, 90 min, at 11.2 µM, stronger effect = higher value
# Glucose-dependent insulinotropic receptor (Homo sapiens), sequence (Q8TDV5 whole entry, looked up): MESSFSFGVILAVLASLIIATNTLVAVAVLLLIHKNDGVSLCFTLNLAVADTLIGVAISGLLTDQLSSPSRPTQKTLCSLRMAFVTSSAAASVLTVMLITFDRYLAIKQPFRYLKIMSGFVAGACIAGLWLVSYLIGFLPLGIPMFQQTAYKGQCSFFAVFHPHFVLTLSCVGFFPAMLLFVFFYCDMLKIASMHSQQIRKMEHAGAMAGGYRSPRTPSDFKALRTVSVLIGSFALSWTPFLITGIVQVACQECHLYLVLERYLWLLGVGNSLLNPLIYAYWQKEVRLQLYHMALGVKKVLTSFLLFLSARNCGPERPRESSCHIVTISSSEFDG
row,SMILES,activation
1,Nc1ccc(C(=O)NCC2COc3ccccc3O2)cc1[N+](=O)[O-] (stereo not drawn),6.14% (inactive)
2,Cn1ccnc1C(=O)C1CCCN(C(=O)CCc2nnc(-c3ccccc3)o2)C1 (stereo not drawn),2.54% (inactive)
3,O=C(CCc1nnc2n(Cc3ccccc3)c(=O)c3ccccc3n12)NCCN1CCCC1,-0.83% (inactive)
4,Cn1c(SCc2ccc(F)cc2)nc2ccc(C(=O)N3CCC(C(N)=O)CC3)cc21,0.07% (inactive)
5,Cc1cccc2c(N3CCCC3)nc(CNS(=O)(=O)c3ccc4c(c3)OCCO4)nc12,-0.61% (inactive)
6,CC(C)c1onc(C(=O)NC2CCCCC2)c1[N+](=O)[O-],-2.5% (inactive)
7,Cn1cc(SCC(=O)Nc2ccccc2C(F)(F)F)c2ccccc21,3.59% (inactive)
8,CN(C)c1ncc(/C=C2/C(=O)NC(=S)N(c3ccccc3F)C2=O)cn1,0.14% (inactive)
9,Cc1cccc(N2CCN(C(=O)c3ccc(S(=O)(=O)c4ccc(F)cc4)c([N+](=O)[O-])c3)C(C)C2)c1 (stereo not drawn),14.7% (active)
10,COc1ccc(C(=O)Nn2c(-c3ccc(F)cc3)nc3ccccc3c2=O)cc1Br,-2.33% (inactive)
11,C/C(=N/NC(=O)CNC(=O)c1ccccc1F)c1cccc([N+](=O)[O-])c1,-2.45% (inactive)
12,COc1ccc(OC)c(-n2c(O)c(/C=C3\C=CC=N3)c(=O)[nH]c2=O)c1,1.81% (inactive)
13,CC(=O)Cc1nsc(Nc2cccc(Cl)c2C)n1,6.59% (inactive)
14,COc1ccc(C2C(C(=O)OCCc3ccccc3)=C(C)NC3=C2C(=O)CCC3)cc1O (stereo not drawn),3.23% (inactive)
15,COc1ccc(S(=O)(=O)CCC(=O)N2CCc3ccccc32)cc1,1.93% (inactive)
16,Cc1ccc(S(=O)(=O)N2CCCC2CNC(=O)C(=O)NC2CCCC2)cc1 (stereo not drawn),-1.44% (inactive)
17,COC(=O)CN1C(=O)S/C(=C/c2ccco2)C1=O,3.06% (inactive)
18,CCc1ccc(C2CC(c3ccccc3)Nc3nc(N)nn32)cc1 (stereo not drawn),3.26% (inactive)
19,CCOC(=O)N1CCN(C(=S)Nc2ccc(C)cc2)CC1,2.12% (inactive)
20,O=C(COc1ccccc1[N+](=O)[O-])N/N=C/c1ccc(Br)cc1,0.11% (inactive)

row,SMILES,activation
1,CN(C)c1ccc(/C=C(\C#N)C(N)=C(C#N)C#N)cc1,4.1% (inactive)
2,CCOc1ccc(/C=C2\SC(=S)N(CC(=O)Nc3ccc(O)cc3)C2=O)cc1,-3.84% (inactive)
3,O=S(=O)(NCCC12CC3CC(CC(C3)C1)C2)c1cccc2nsnc12,0.9% (inactive)
4,CC(C)(C)NC(=S)Nc1cccc(F)c1,6.02% (inactive)
5,CCC(=O)N1CCN(c2ccc(NC(=O)C(C)(C)C)cc2)CC1,0.46% (inactive)
6,COc1ccc2nc(N3CCCC(C(=O)NCCCOC(C)C)C3)sc2c1 (stereo not drawn),0.71% (inactive)
7,O=C(Cn1c(=O)oc2ccccc21)Nc1cccc(C(F)(F)F)c1,3.85% (inactive)
8,CCOC(=O)c1cnc2c(OC)cccc2c1N1CCN(CC)CC1,-1.9% (inactive)
9,Cc1ccc2c(c1)c(=O)c1ccccc1n2CC(=O)Nc1cccc(Cl)c1C,-2.08% (inactive)
10,O=C(CSC1=NC(=O)C(c2ccccc2)C(=O)N1)c1ccccc1 (stereo not drawn),-3.69% (inactive)
11,Cc1ccc(S(=O)(=O)N2CCN3C(=O)[C@H](Cc4ccc(Cl)cc4)NC(=O)[C@H]3C2)cc1,1.14% (inactive)
12,COc1ccc(O)c(C2=Nc3ccccc3N=C(c3ccc([N+](=O)[O-])cc3)C2)c1,-1.11% (inactive)
13,COc1cc(/C=N/NC(=O)CCCC(=O)N/N=C/c2ccc(O)c(OC)c2)ccc1O,-0.52% (inactive)
14,COC(=O)c1cn(-c2ccccc2)nc1-c1ccc(F)cc1,0.06% (inactive)
15,CC(C)(C)NC(=O)C1CCN(S(=O)(=O)c2ccc(Br)s2)CC1,3.94% (inactive)
16,CCc1ccccc1NC(=O)Cn1nnc(C(=O)OC)c1C(=O)OC,3.17% (inactive)
17,O=C(Nc1ccccc1C(F)(F)F)c1cnn2c(C(F)(F)F)cc(-c3ccco3)nc12,-0.72% (inactive)
18,O=C(O)c1cc([N+](=O)[O-])ccc1C(=O)Nc1cccc2ccccc12,-0.79% (inactive)
19,CC(=O)c1ccc(NCN2C(=O)C3CC=C(Cl)CC3C2=O)cc1 (stereo not drawn),2.21% (inactive)
20,CCOC(=O)c1nnn(CC(=O)Nc2cccc(C)c2)c1C(=O)OCC,1.6% (inactive)

row,SMILES,activation
1,COc1ccc(C[C@H](N)C(=O)N[C@@H]2[C@@H](CO)OC(n3cnc4c(N(C)C)ncnc43)[C@@H]2O)cc1 (stereo partly drawn),-4.23% (inactive)
2,CCC1CN(CCNC(=O)c2ccc(C(C)=O)s2)Cc2cc(OC)ccc2O1 (stereo not drawn),2.67% (inactive)
3,CCC(CC)C(=O)Nc1nnc(SCC(=O)Nc2cc(C(F)(F)F)ccc2Cl)s1,1.93% (inactive)
4,COC(=O)c1c(OCC2CCCCO2)cc(=O)n2c1CCN(Cc1ccsc1)CC2 (stereo not drawn),0.67% (inactive)
5,Cc1c(Cl)cccc1NS(=O)(=O)c1c(C(C)C)cc(C(C)C)cc1C(C)C,9.78% (active)
6,Fc1ccc(-c2cnc3ccc(NCCCN4CCOCC4)nn23)cc1Cl,2.09% (inactive)
7,C=CCN1/C(=C\C=C2\C=Nc3ccc(Br)cc32)C=Cc2ccc(C)cc21,20.7% (active)
8,O=C(C1CCCN1S(=O)(=O)c1ccc(Cl)cc1)N1CCOCC1 (stereo not drawn),2.3% (inactive)
9,CCOC(=O)c1cc(-c2ccccc2)sc1NC(=O)c1ccc(OC)c(OC)c1,-1.86% (inactive)
10,O=C1CCCN1CCCNc1nc(-c2cccc(Cl)c2)c2c(n1)-c1ccccc1OC2,-1.27% (inactive)
11,N#C/C(=C/c1cc(Cl)ccc1Cl)c1nc2ccccc2c(=O)[nH]1,-3.12% (inactive)
12,COc1cc(/C=C/C(=O)c2ccc(F)cc2)cc(OC)c1OC,0.62% (inactive)
13,O=C(Nc1cc(Cl)ccc1Cl)c1ccccc1O,-0.02% (inactive)
14,O=S(=O)(/C=C/c1ccccc1)N1c2ccccc2C=CC1c1c[nH]c2ccccc12 (stereo not drawn),-5.1% (inactive)
15,Cc1nccc2[nH]c(=O)c(C(=O)NC3CCN(Cc4ccccc4)CC3)cc12,0.02% (inactive)
16,O=C(/C=C/c1ccccn1)NCCN1Cc2ccccc2OC(c2ccccc2)C1 (stereo not drawn),1.44% (inactive)
17,CCOC(=O)N1CCN(C(=O)c2ccc3c(c2)NC(=O)C(CSCc2cc(C)ccc2C)N3)CC1 (stereo not drawn),2.54% (inactive)
18,COC(=O)C1=C(N)n2c(s/c(=C\c3ccc(Cl)cc3)c2=O)=C(C(=O)OC)C1c1ccc(Cl)cc1 (stereo not drawn),-5.44% (inactive)
